# Measurements published in ChEMBL document CHEMBL3988442, “University of Dundee, Small-Polar-MMV Screening Library” (2021).
# Hit rate of the full screen: of about 48,000 compounds, about 13,000 (27%) showed an effect of 50% or more. This is one part of the list.
# Tested on: Wolbachia pipientis
# Assay: Anti-Wolbachia Cell-Based Screen
# Type: functional
# Set-up: scale not given: in the data most compounds retested in dose-response had high values
# Details: 5 µM
row,Structure (SMILES),Percent Effect [%]
1,NC(=O)COc1cccc(C(=O)Nc2cnc3n2CCCC3)c1,11.29
2,CC(C)c1cc(C(=O)N2Cc3ccccc3CC2C(=O)O)nn1C (stereo unspecified),14.25
3,CC(C)Oc1cccc(C(=O)C2CCCN(C(=O)c3ncn[nH]3)C2)c1 (stereo unspecified),-4.294
4,CSC(C)C(=O)N(C)C1CCN(c2ccc(Cl)cc2)CC1 (stereo unspecified),-5.322
5,Cc1noc(C)c1CC(=O)NCC(C)N1CCOCC1 (stereo unspecified),8.973
6,O=C(NS(=O)(=O)c1ccc(C2CCCCC2)cc1)C1COCCO1 (stereo unspecified),-16.34
7,Cn1cc(CN2CCC(F)(F)C3(CCN(c4ccccn4)C3)C2)cn1.O=C(O)C(F)(F)F.O=C(O)C(F)(F)F (stereo unspecified),97.58
8,CN(C)Cc1cc(CC2(NCc3ccc(C#N)cc3)COC2)no1,1.695
9,CCCc1nc(N(C)Cc2cnc(NC)nc2)c2cnn(C)c2n1,3.632
10,Cc1cc(N(C)C)nc(C2(C)CCCNC2)n1 (stereo unspecified),102.5
11,CC(C)CN1C(=O)C2(CCN(Cc3ccoc3)C2)c2ccccc21.O=C(O)C(F)(F)F (stereo unspecified),60.6
12,CN(C)CCOCc1nnc2n1CCN(Cc1ccsc1)C2.O=C(O)C(F)(F)F.O=C(O)C(F)(F)F,-13.86
13,O=C(NC1CCCN(c2ccc(OC(F)F)cc2)C1)c1c[nH]nn1 (stereo unspecified),-1.773
14,COCCc1noc(Cn2ccc3ncccc3c2=O)n1,-12.09
15,Cc1cnc(C(=O)N2CCNCC2C(=O)NCc2ccncc2)cn1 (stereo unspecified),-22.4
16,Cn1nnnc1SCCNC1CCN(c2ccc3c(c2)OCO3)CC1,-18.49
17,O=C(Nc1ccccn1)NC1CCN(c2ccccc2OC(F)F)C1 (stereo unspecified),-25.38
18,CC(C)c1nn(C)c(Cl)c1CNCc1cccnc1N(C)C.Cl,4.509
19,CC(=O)NCC(=O)N1Cc2nc(COCc3csc(C)n3)oc2C1,5.619
20,N#Cc1c(Cl)nsc1NCC1(c2ccccc2)CCC1,12.51
21,Cc1cc(C)n(-c2ccc(C(=O)NCC(CO)Cc3ccco3)cc2)n1 (stereo unspecified),116.9
22,CS(=O)(=O)N1C[C@@H]2CCN(C(=O)c3cscn3)[C@@H]2C1,118.3
23,COc1ccc(C(=O)Nc2nncs2)cn1,-3.004
24,CC(C)N[C@@H]1CO[C@H](CNC(=O)Nc2ccccc2)[C@H]1O,-15.53
25,Cc1ccc(N2CCO[C@H]3CN(C(=O)c4cccc(C)n4)C[C@H]32)nn1,104.4
26,Cc1cc(N2CCOC(c3ccncn3)C2)ncn1 (stereo unspecified),99.32

row,Structure (SMILES),Percent Effect [%]
1,O=C(Nc1nnc(C2CC2)s1)NC1CCOc2ccccc21 (stereo unspecified),-5.522
2,CC(C)(C)c1coc([C@@H]2COCCN2Cc2csnn2)n1,-9.121
3,Cc1ncc(C)c(N2CCC(CCc3ccccc3)(C(=O)O)CC2)n1,1.128
4,CCOc1ccc(Cl)c(C(=O)N2CCN(c3ccncc3)CC2)n1,119.1
5,COc1ccc(OC)c(C(=O)N2C[C@H]3CC[C@@H]2CN(C)C3)c1,19.05
6,Cc1ccc(C(CNCc2nccn2C)N2CCOCC2)s1 (stereo unspecified),-4.854
7,CSc1ccc(CNC2(c3ccc(F)cc3)CCOCC2)cc1,-10.48
8,CCCc1n[nH]c(C2CN(C(=O)c3cccc4cn[nH]c34)CCO2)n1 (stereo unspecified),108.2
9,N#CCCN(CC1CCCO1)C(=O)c1ccc2nonc2c1 (stereo unspecified),113
10,CCC(C)N(CC)C(=O)c1ccc2[nH]nnc2c1 (stereo unspecified),122.8
11,O=C(CCc1cn[nH]c1)N1C[C@H](CO)C[C@H](CN2CCOCC2)C1,-1.636
12,CCCS(=O)(=O)N1CCN(c2cc(-n3ccnc3)nc(C)n2)CC1,-9.543
13,Fc1ccc(F)c(CN2CCC(c3n[nH]c4ncccc34)CC2)c1.O=C(O)CC(O)(CC(=O)O)C(=O)O,96.71
14,CC(C)Oc1cccc(CNC(=O)NC2(CO)CCCC2)c1,12.23
15,O=C(CC1CCN(c2cccnn2)CC1)NC1CCOCC1,83.52
16,CN(Cc1ccco1)C1CCC12CCN(C(=O)N1CCCC1)CC2.O=C(O)C(F)(F)F (stereo unspecified),-11.51
17,Cc1cnn(CC2CCCN2C(=O)CCc2nc3ccccc3[nH]2)c1 (stereo unspecified),1.047
18,O=C(c1coc(-c2ccccc2)n1)N1CCS(=O)(=O)CC1,-26.15
19,CC/C(C)=C/CCN1CCN(C)C2(CCNC(=O)CC2)C1 (stereo unspecified),-7.249
20,Cc1ccc(CN2CC[C@H]3OCC[C@@]3(C(=O)N3CCCO3)C2)s1,100.6
21,Cc1cc(CNC(=O)CCN2CCN(c3ccccn3)CC2)c(C)o1,-14.14
22,CN1CCCC(C(=O)N2CCC(Oc3ccc(C#N)cn3)CC2)C1 (stereo unspecified),3.335
23,COCCN1CCC(CNC(=O)c2cc(Cl)c[nH]2)CC1,92.15
24,O=C1NCCCCC1NCc1csc(-c2ccsc2)n1 (stereo unspecified),-2.584
25,CCN1C(=O)CC[C@@H]2N(C(=O)CCn3nccc3C)CCCC[C@@]21C,96.02
26,N#Cc1ccc(N2CCC3(CC2)CC(OCc2cccnc2)CO3)cc1.O=C(O)C(F)(F)F (stereo unspecified),6.886

row,Structure (SMILES),Percent Effect [%]
1,COc1ccc(C(=O)N2C[C@@H](C(=O)O)[C@H](c3ccccc3C)C2)c(O)c1,-2.704
2,CN1CCOC(CNCc2cccc(OCC(F)(F)F)c2)C1 (stereo unspecified),-1.081
3,CCOc1ncnc2c1CCN(C(=O)c1cnccn1)CC2,5.086
4,CNC(=O)CC1CCN(C(=O)Nc2ccc(-c3cc[nH]n3)cc2)CC1,6.092
5,Cc1nccc(-c2ccccc2)c1C(=O)N1CCC2(CN(C)C(=O)O2)C1 (stereo unspecified),-8.281
6,CCCN1CCN(C(=O)c2cccnc2)CC1,10.45
7,CS(=O)(=O)N1CCC2(CC1)CC(CC(=O)N1CCCC1)c1ccccc12 (stereo unspecified),5.675
8,COc1ccc(CC(=O)NCCn2nc3ccccn3c2=O)cc1,7.031
9,CC1CN(C(=O)CN(Cc2ccco2)C2CC2)CCO1 (stereo unspecified),-3.205
10,O=C(CCc1nc(Cl)n[nH]1)NC1CCCN(CC2CCCCC2)C1 (stereo unspecified),-7.697
11,CCNc1ncc(CN2C[C@H](C3CC3)[C@@H](N)C2)cn1,-8.073
12,CCS(=O)(=O)NCC1OCCc2cn(CC3CCOCC3)nc21 (stereo unspecified),-7.17
13,O=C(NCCc1ccc(Cl)cc1)c1coc(CN2CCOCC2)c1,-3.788
14,Cn1ccnc1CN1CCC2(CC1)CN(Cc1ccccc1)C(=O)CO2.O=C(O)C(F)(F)F,-7.87
15,O=C(c1ccc(Cl)cc1)N1CCC2(CC1)C(=O)Nc1ccccc12,0.2295
16,COc1ccc(CN2CCc3nnc(COCCN(C)C)n3CC2)cc1.O=C(O)C(F)(F)F.O=C(O)C(F)(F)F,131
17,CC(C)N1CC(C(=O)NCCOc2ccc3c(c2)OCO3)CC1=O (stereo unspecified),7.499
18,Cc1noc(C)c1CN(C)Cc1csc(-c2ccccc2F)n1,6.793
19,CN(C)C(=O)N1CCN(C(=O)c2cccc(Cl)c2)CC2(CNC(=O)C2)C1 (stereo unspecified),-8.821
20,COc1cc(C(=O)NCC2CCCN(Cc3ccco3)C2)ccn1 (stereo unspecified),2.476
21,O=C(C1CCCO1)N1CCC(n2cc(-c3ccsc3)nn2)CC1 (stereo unspecified),2.629
22,CCOCCC(=O)N1CC(=O)Nc2cc(Br)ccc21,10.79
23,COc1ccc2nc3n(c2c1)[C@@H](CNC(=O)c1cncnc1)COC3,-25.15
24,COc1ccccc1C(=O)Nc1ccc([C@@H](O)[C@H]2COCC(=O)N2)cc1,-5.781
25,CCOCC1CN(Cc2ccco2)Cc2ccnn2C1 (stereo unspecified),-17.9
26,CCc1csc(C2CCCN(C(=O)c3ccco3)C2)n1 (stereo unspecified),94.24

row,Structure (SMILES),Percent Effect [%]
1,Nc1ncc(-c2cccc(NC(=O)[C@@H]3CCCCN3)c2)cn1,116.6
2,O=C(O)C1(n2cccn2)CCN(Cc2nc(-c3ccccc3)no2)CC1,-13.7
3,O=C(O)[C@H]1OCC(=O)N(Cc2cccc(Cl)c2)[C@@H]1c1ccccc1,97.67
4,Cc1nc(CN(C)S(=O)(=O)c2ccccc2Br)no1,4.725
5,Cc1nn(C)cc1-c1ccnc(N(C)Cc2cccs2)n1,-35.4
6,Cc1cc(C)nc(N2CCN(C(=O)c3ccc(C4CCCO4)s3)CC2)n1 (stereo unspecified),6.831
7,Nc1ccc(-c2ccc(F)cc2Cl)cn1,-14.84
8,O=C(C1CCC1)N1CC[C@H](O)[C@@H]1Cc1cccnc1.O=C(O)C(F)(F)F,95.67
9,CCOc1cccc(CN2CCCC(Nc3ccc(F)cc3)C2)c1O (stereo unspecified),-11.06
10,NC(=O)c1cnc(NC2CC2)nc1CCNC(=O)Cc1ccccc1,131.4
11,c1cc(-c2cc(C3CCN(Cc4cncnc4)C3)ccn2)ccn1 (stereo unspecified),-7.458
12,Cc1cnn(CC2CCCCN2C(=O)c2ccc(C#N)c(C)n2)c1 (stereo unspecified),2.901
13,COc1cc2nc3n(c(=O)c2cc1OC)CCN(C)CC3,-3.498
14,Cc1occc1C(=O)N1CCCC(c2nncn2C)C1 (stereo unspecified),118
15,CS(=O)(=O)c1ccc2c(c1)N(C(=O)c1cccc(F)c1)CCC2,5.094
16,CN(C)C(=O)N1CCO[C@@H]2CC(COCc3cccnc3)C[C@H]21.O=C(O)C(F)(F)F (stereo partly specified),103.1
17,CC(C)OCCNC(=O)C1CCC(=O)N(C2CCCC2)C1 (stereo unspecified),-13.5
18,Cc1ccc(C(=O)N2CCC3(CCN3Cc3ccc(F)cc3)C2)cn1.O=C(O)C(F)(F)F (stereo unspecified),111.6
19,CCC(O)CN1CCN(C(=O)c2ccnc(N(C)C)c2)CC1 (stereo unspecified),-16.43
20,Cc1csc(N2CCN(Cc3ccccn3)CC2C)n1 (stereo unspecified),18.1
21,CC(=O)N(Cc1ncc(C)o1)C1CCN(Cc2cccc(C#N)c2)C1 (stereo unspecified),-1.585
22,O=C(CC(F)(F)F)N1CCCC(c2nccn2Cc2ccncc2)C1 (stereo unspecified),-5.55
23,O=C(NCCN1CCNCC1)c1nc2ccccc2c(=O)[nH]1,-2.833
